Experimental data published in the supplement of paper PMC6853941.
Where a name gives a salt, the structure may show the parent alone.

System: MCF10A
Experiment: perturbation Mahalanobis distance of morphological profile vs DMSO controls (Mahalanobis distance (SD units)); higher = stronger morphological change, active = 7 or more
Details: 72 h
Method: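 MCF10A cells were seeded onto drugs dispensed acoustically into 384-well plates, using one dose per drug chosen from its human peak plasma concentration, and incubated for 72 h at 37 °C. Cells were stained for DNA, tubulin and mitochondria and imaged; 78 CellProfiler features were extracted, plate-normalised and compared with DMSO wells.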

[1] = screen batch: Batch1_Mahalanobis_Distance
[2] = screen batch: Batch2_Mahalanobis_Distance

Row | SMILES | perturbation Mahalanobis distance [1] | perturbation Mahalanobis distance [2]
1 | Cc1nnc(C(C)C)n1C1C[C@H]2CC[C@@H](C1)N2CC[C@H](NC(=O)C1CCC(F)(F)CC1)c1ccccc1 (stereo partly drawn) [Maraviroc] (11.35 µM) | 2.84 (inactive) | 2.67 (inactive)
2 | Nc1ccc(C(=O)O)c(O)c1 [4-Aminosalicylic Acid] (130.6 µM) | 12.9 (active) | 13.9 (active)
3 | Nc1cc(N2CCCCC2)nc(N)[n+]1OS(=O)(=O)[O-] [Minoxidil Sulfate] (4.3 µM) | 3.4 (inactive) | 3.55 (inactive)
4 | CC(C)(Sc1cc(C(C)(C)C)c(O)c(C(C)(C)C)c1)Sc1cc(C(C)(C)C)c(O)c(C(C)(C)C)c1 [Probucol] (12.58 µM) | 2.88 (inactive) | 3.01 (inactive)
5 | C#C[C@]1(O)CC[C@H]2[C@@H]3CCc4cc(O)ccc4[C@H]3CC[C@@]21C [Ethinyl Estradiol] (23 µM) | 5.9 (inactive) | 3.63 (inactive)
6 | Cn1nnc2c(C(N)=O)ncn2c1=O [Temozolomide] (70.6 µM) | 3.51 (inactive) | 2.12 (inactive)
7 | CO/N=C(\C(=O)N[C@@H]1C(=O)N2C(C(=O)O)=C(CSc3nnnn3C)CS[C@H]12)c1csc(N)n1 [Cefmenoxime] (183.8 µM) | 3.87 (inactive) | 4.1 (inactive)
8 | N[C@@H](CC(=O)N1CCn2c(nnc2C(F)(F)F)C1)Cc1cc(F)c(F)cc1F [Sitagliptin] (4.8 µM) | 2.76 (inactive) | 2.49 (inactive)
9 | CCC(=O)NCC[C@@H]1CCc2ccc3c(c21)CCO3 [Ramelteon] (0.13 µM) | 2.83 (inactive) | 2.59 (inactive)
